Experimental data as given in PubChem BioAssay AID1159580 (chemical genetic matrix, 2015).
Where “and” joins values, the source holds several entries; their conditions need not be identical. Identical values can stand only once. Hit rate of the full screen: of about 5,500 compounds, about 2,000 (36%) were called active. Not shown: some 18% with an inconclusive outcome. Cut-off read from the data, not from the text of the source: active = normalized growth mostly below about 0.91 (no sharp cut-off); inconclusive = no clear call, values can overlap the other calls; inactive = mostly above about 0.92. Some of the results follow.

Assay: chemical genetic growth profiling, strain panel (AID 1159580);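 note: tested at 20 µM; growth read once vehicle control cultures reached saturation at 30 °C; 1 = growth at the plate median or of vehicle wells; lower values mean less growth of the strain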
Conditions: S. cerevisiae deletion strains, growth OD

Measured: normalized growth

CC1=C(C(C)O)C2=NC1C=c1[nH]c(c(C)c1C(C)O)=Cc1[nH]c(c(CCC(=O)O)c1C)C=c1[nH]c(c(C)c1CCC(=O)O)=C2 (configuration not stated)
inactive: locus YAL013W, strain DEP1, active compounds read low 0.937 | locus YAL021C, strain ccr4, active compounds read low 0.982 | locus YAL026C, strain drs2, active compounds read low 0.988 | locus YAL030W, strain snc1, active compounds read low 0.995 | locus YBL061C, strain skt5, active compounds read low 0.986 | locus YBR009C, strain hhf1, active compounds read low 0.986 | locus YBR021W, strain FUR4, active compounds read low 0.998 | locus YBR023C, strain chs3, active compounds read low 0.986 | locus YBR171W, strain sec66, active compounds read low 0.994 | locus YBR229C, strain ROT2, active compounds read low 1 | locus YBR231C, strain swc5, active compounds read low 0.988 | locus YBR279W, strain paf1, active compounds read low 1.01 | locus YCL011C, strain gbp2, active compounds read low 0.994 | locus YCL016C, strain dcc1, active compounds read low 0.986 | locus YCL029C, strain bik1, active compounds read low 1.02 | locus YCL061C, strain MRC1, active compounds read low 0.989 | locus YCL069W, strain vba3, active compounds read low 0.99 | locus YCR088W, strain abp1, active compounds read low 0.985 | locus YDL005C, strain med2, active compounds read low 0.995 | locus YDL035C, strain GPR1, active compounds read low 0.976 | locus YDL040C, strain nat1, active compounds read low 0.998 | locus YDL074C, strain BRE1, active compounds read low 0.956 | locus YDL101C, strain DUN1, active compounds read low 0.999 | locus YDL185W, strain tfp1, active compounds read low 1 | locus YDL192W, strain arf1, active compounds read low 0.989 | locus YDR001C, strain nth1, active compounds read low 1 | locus YDR069C, strain doa4, active compounds read low 0.999 | locus YDR101C, strain arx1, active compounds read low 1.01 | locus YDR137W, strain rgp1, active compounds read low 1.04 | locus YDR150W, strain NUM1, active compounds read low 0.997 | locus YDR159W, strain sac3, active compounds read low 0.946 | locus YDR162C, strain NBP2, active compounds read low 0.897 | locus YDR195W, strain ref2 0.935 | locus YDR297W, strain sur2, active compounds read low 0.986 | locus YDR318W, strain mcm21, active compounds read low 1.01 | locus YDR334W, strain swr1, active compounds read low 0.993 | locus YDR335W, strain msn5, active compounds read low 1 | locus YDR388W, active compounds read low 1.02 | locus YDR392W, strain spt3, active compounds read low 0.839 | locus YDR502C, strain sam2, active compounds read low 0.977 | locus YEL003W, strain gim4, active compounds read low 0.977 | locus YEL037C, strain rad23, active compounds read low 1 | locus YEL061C, strain CIN8 (second series), active compounds read low 0.996 | locus YEL061C, strain CIN8, active compounds read low 0.995 | locus YER015W, strain faa2, active compounds read low 1.01 | locus YER016W, strain bim1, active compounds read low 0.989 | locus YER110C, active compounds read low 1.03 | locus YER111C, strain swi4, active compounds read low 0.986 | locus YER155C, strain BEM2 (second series), active compounds read low 0.998 | locus YER155C, strain BEM2, active compounds read low 0.995 | locus YER167W, strain BCK2, active compounds read low 0.96 | locus YFR010W, strain ubp6, active compounds read low 0.999 | locus YGL078C, strain dbp3, active compounds read low 1.03 | locus YGL086W, strain mad1, active compounds read low 0.968 | locus YGL167C, strain pmr1, active compounds read low 0.995 | locus YGL173C, strain kem1, active compounds read low 0.983 | locus YGL227W, strain vid30, active compounds read low 0.993 | locus YGL240W, strain doc1, active compounds read low 0.945 | locus YGL248W, strain PDE1, active compounds read low 1.01 | locus YGL253W, strain hxk2, active compounds read low 1 | locus YGR078C, strain PAC10, active compounds read low 0.984 | locus YGR135W, strain pre9, active compounds read low 0.973 | locus YGR252W, strain gcn5, active compounds read low 1 | locus YHR013C, strain ard1, active compounds read low 0.931 | locus YHR027C, strain rpn1, active compounds read low 1 | locus YHR030C, strain SLT2, active compounds read low 1.01 and 1.06 | locus YHR079C, strain IRE1 (second series), active compounds read low 1.01 | locus YHR079C, strain IRE1, active compounds read low 1.05 | locus YHR094C, strain hxt1, active compounds read low 1.02 | locus YHR129C, strain ARP1, active compounds read low 1 | locus YHR142W, strain chs7, active compounds read low 1.01 | locus YHR200W, strain rpn10, active compounds read low 0.986 | locus YIL066C, strain RNR3, active compounds read low 0.98 | locus YIL073C, strain SPO22, active compounds read low 1.12 | locus YIL125W, strain kgd1, active compounds read low 1.02 | locus YIR030C, strain dcg1, active compounds read low 1.01 | locus YJL092W, strain hpr5, active compounds read low 0.992 | locus YJL095W, strain BCK1 (second series), active compounds read low 0.994 | locus YJL095W, strain BCK1, active compounds read low 0.982 and 1.06 | locus YJL115W, strain asf1, active compounds read low 0.977 | locus YJL129C, strain trk1, active compounds read low 0.949 | locus YJL134W, strain LCB3, active compounds read low 1 | locus YJL154C, strain vps35, active compounds read low 0.995 | locus YJL164C, strain tpk1, active compounds read low 0.986 | locus YJL166W, strain qcr8, active compounds read low 0.966 | locus YJL168C, strain set2, active compounds read low 1 | locus YJL187C, strain SWE1 (second series), active compounds read low 1
